In PubChem BioAssay AID488969 (Vanderbilt High Throughput Screening Facility, 2010) one finds z-score data, which are given here for 72 compounds.

SMILES strings stand for the structures. The full ranking holds about 110,000 compounds; the median of “z-score” is about -0.1, and the highest 2% start at about 2. Only a selection was taken, and the highest values are over-represented in it overall. Activity calls are given as the source filed them.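 Rule for the calls: active = z-score in the third read window above 3 or below -3; inactive = the rest.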

Metabotropic glutamate receptor 8 (Rattus norvegicus), sequence (P70579 whole entry, looked up): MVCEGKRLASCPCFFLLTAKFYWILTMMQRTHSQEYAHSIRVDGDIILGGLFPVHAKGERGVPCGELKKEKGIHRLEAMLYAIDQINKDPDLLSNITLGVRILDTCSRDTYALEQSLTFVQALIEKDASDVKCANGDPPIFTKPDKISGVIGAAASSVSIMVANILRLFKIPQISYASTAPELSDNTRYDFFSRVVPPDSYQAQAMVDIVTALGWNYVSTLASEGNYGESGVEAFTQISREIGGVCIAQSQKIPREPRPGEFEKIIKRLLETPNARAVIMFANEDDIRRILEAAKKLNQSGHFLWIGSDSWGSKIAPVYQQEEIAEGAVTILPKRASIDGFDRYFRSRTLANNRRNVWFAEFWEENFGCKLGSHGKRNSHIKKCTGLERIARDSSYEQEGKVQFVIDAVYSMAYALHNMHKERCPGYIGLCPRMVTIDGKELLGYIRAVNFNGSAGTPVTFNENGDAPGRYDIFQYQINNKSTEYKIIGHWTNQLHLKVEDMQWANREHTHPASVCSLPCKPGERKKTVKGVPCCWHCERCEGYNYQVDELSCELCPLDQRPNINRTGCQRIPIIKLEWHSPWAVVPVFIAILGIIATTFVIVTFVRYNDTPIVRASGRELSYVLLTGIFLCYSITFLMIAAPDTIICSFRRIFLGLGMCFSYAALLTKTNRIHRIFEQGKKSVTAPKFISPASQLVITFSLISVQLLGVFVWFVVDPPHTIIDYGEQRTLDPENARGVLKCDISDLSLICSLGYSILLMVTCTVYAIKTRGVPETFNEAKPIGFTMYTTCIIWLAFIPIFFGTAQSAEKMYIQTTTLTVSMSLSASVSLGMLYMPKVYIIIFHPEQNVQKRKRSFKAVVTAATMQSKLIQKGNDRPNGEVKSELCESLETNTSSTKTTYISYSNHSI

The assay addresses Metabotropic glutamate receptor 8 (Rattus norvegicus) (UniProt P70579). The assay is described as follows: rat mGluR8 modulators via GIRK flux, primary screen, cell-based, thallium flux, HTS (AID 488969). The conditions noted are these: HEK293 rat mGluR8, GIRK (G protein-gated inwardly rectifying potassium channel) thallium flux, FluoZin2; at 10 µM; stronger effect = higher value; submaximal glutamate (EC20) added with thallium.
For `COC(=O)c1sccc1-c1ccc(/C=N/OCc2c(Cl)cccc2Cl)o1`, the z-score came to -0.187.

With `Cc1ccc(C(=O)Nc2nnc(-c3ccco3)o2)cc1`, the z-score was 0.435. In the case of `S=C(Nc1ccc(Cl)cc1Cl)N1CCOCC1` it was -0.325.

`CCCc1cc(C(N)=S)ccn1`: the z-score was determined as 2.24. In the case of `CCN(CC)S(=O)(=O)c1cccc(C(=O)NC(C(=O)NC2=NCCS2)C(C)C)c1` (configuration not stated) it was 0.126; in that of `O=C(CCSc1ccc(Cl)cc1)N1CCOCC1`, -0.207; in that of `C/C=C/c1ccc(OCCCNCC(C)O)c(OC)c1` (configuration not stated), 1.74. The figure for `CN(C)S(=O)(=O)c1ccc(NC(=O)/C=C/c2ccccc2Cl)cc1` is -0.0315; for `CS(=O)(=O)N1N=C(c2ccc3nccnc3c2)CC1c1ccccc1` (configuration not stated) it is -0.111; for `CN(C)CCCNC(=O)c1ccc(-c2nc(-c3ccc(Cl)cc3)cs2)cc1` it is 3.28 (active). The figure for `CNC(=S)N/N=C/c1c(C)nn(-c2cccc(Cl)c2)c1Cl` is -0.134; for `C=CCN(c1ccc(C(=O)NCCc2ccccc2)cc1)S(C)(=O)=O` it is -0.00787.

Compound `CCOc1ccc(-c2noc(COC)n2)cc1OC` registered a z-score of -0.328. `O=C(O)C1[C@H]2C(=O)N(C3CCCC3)C[C@]23C=C[C@H]1O3` (some centres not stated) gave a z-score of 0.231. Turning to `Cc1cccc(NC(=O)C2CCCN2S(=O)(=O)c2cccc3cccnc23)c1` (configuration not stated), the z-score was 0.22. The figure for `C=CCNC(=O)/C(=C\c1ccc2c(c1)OCO2)NC(=O)c1ccc(Br)cc1` is -0.116.

With `CC12CC3CC(C)(C1)CC(C(=O)NC(=S)N1CCCCC1)(C3)C2`, the z-score was 8.62 (active).

Compound `CC1(C)NC(=O)N(CC(O)CNC23CC4CC(CC(C4)C2)C3)C1=O` (configuration not stated) had a z-score of 0.426. Compound `CC(/C=N/NC(=O)c1ccncc1)=C\c1ccc(C(C)C)cc1` came in with a z-score of -0.0873. The figure for `Oc1[nH]c2ccccc2c1N=NC(=S)NCCc1ccccc1` is 3.06 (active); for `CCN(CC)CCCNc1oc(-c2ccc(OC)c(OC)c2)nc1C#N` it is -0.222. The figure for `O=C(c1ccc(CS(=O)(=O)c2ccc(Br)cc2)o1)N1CCN(c2ccccn2)CC1` is -0.169; for `O=C(CSc1nc2c(sc3ccccc32)c(=O)n1Cc1ccccc1)NCC1CCCO1` (configuration not stated) it is 0.199. The figure for `COCC(C)NC(=O)c1ccccc1OC(C)=O` (configuration not stated) is -0.44; for `CC1CCN(CCCNC(=O)c2ccc(CSCc3cccc(Cl)c3)o2)CC1` it is 0.509; for `CCNC(=O)C1CCCN1S(=O)(=O)c1ccc(OC)cc1` (configuration not stated) it is 0.787. `N#C/C(=C\c1ccc(-c2cccc(C(F)(F)F)c2)o1)C(=O)Nn1cnnc1` had a z-score of -0.113. In turn, `N#CC1(C#N)C2=C(CCCC2)NC(c2ccccc2)C1(C#N)C#N` (configuration not stated) registered a z-score of -0.0942. `CC(C)(C)C1CCC(OCC(O)CN2CCN(Cc3ccccc3)CC2)CC1` (configuration not stated) gave a z-score of -0.106. As for `O=C(O)CCc1ccc(S(=O)(=O)N2CCOCC2)cc1`, the z-score is 0.0366. In the case of `CN1CCN(c2ncnc3c2cnn3-c2ccc(Cl)cc2)CC1` it was 0.276; in that of `Cn1c(C(=O)NCCCN2CCN(c3ccccc3F)CC2)cc2c(=O)[nH]c3ccccc3c21`, -0.0771; in that of `Cc1ccc(NC(=S)c2nc3ccccc3[nH]2)cc1`, -1.02. In the case of `CC1CCN(c2ccc(C(=O)Nc3ccc4c(c3)OCO4)cc2[N+](=O)[O-])CC1` it was -0.237; in that of `O=C(O/N=C\c1ccc(N2CCCCC2)c([N+](=O)[O-])c1)c1c(F)cccc1F`, 2.03; in that of `CC(=O)Nc1ccc(NC(=O)c2ccc(Cn3cc(Cl)cn3)cc2)cc1`, -0.369. In the case of `O=C(COC(=O)c1cccc([N+](=O)[O-])c1)c1ccc(OCc2ccccc2)cc1` it was -0.231. On to `Fc1ccccc1N1CCN(C(c2cccs2)c2nnnn2CCc2ccccc2)CC1` (configuration not stated), for which the z-score was 0.131.

As for `O=C(NCCC1=CCCCC1)C(=O)NCc1ccccc1`, the z-score is -0.143. In the case of `CCOc1cccc(C(=O)Nc2ccc3oc(Cc4ccc(Cl)cc4)nc3c2)c1` it was -0.351; in that of `CC(=O)c1cn(CC(=O)NCc2ccco2)c2ccccc12`, -0.774. The figure for `COc1ccccc1NS(=O)(=O)c1ccc(C)c(NC(=O)c2ccc(S(=O)(=O)N3CCCCCC3)cc2)c1` is -0.106; for `CCOC(=O)c1cc2n(c1N)-c1ccccc1C2=O` it is 5.13 (active); for `CN(C)c1ccc(N=Nc2ccccc2C(=O)OCC(=O)NC2CCCC2)cc1` it is -0.235. In the case of `CCc1c(C)nc(SCC(=O)N2CCc3ccccc32)[nH]c1=O` it was 4.54 (active). As for `c1coc(-c2nnc(NC3=NCCC3)o2)c1`, the z-score was determined as 1.08. With `CCCc1nc2ccc(NC(=O)c3cccs3)cc2c(=O)n1Cc1ccc(Cl)cc1`, the z-score was -0.155.

As for `Cc1ccc2nsnc2c1S(=O)(=O)Nc1cccc2nsnc12`, the z-score was 14.7 (active). The figure for `Fc1ccccc1NC(=S)Nc1ccc(Br)cc1` is 0.657; for `CC1=C(C)C(c2ccccc2)NC(=S)N1` (configuration not stated) it is 3.39 (active). In the case of `O=C(CCCCCNS(=O)(=O)c1ccc(Br)cc1)NCCN1CCOCC1` it was 0.263; in that of `COc1cc(/C=C2\SC(=S)N(Nc3ncc(C(F)(F)F)cc3Cl)C2=O)ccc1O`, 1.29; in that of `O=C(CSc1ccc(-c2ccc(F)cc2)nn1)NCc1ccco1`, -0.746. In the case of `CCOC(=O)Cc1csc(NC(=S)NC(=O)c2ccc(Cl)cc2)n1` it was 2.1.

`CCCN(Cc1ccccc1)C(=S)Nc1cccc(C(F)(F)F)c1` had a z-score of -0.985. The figure for `O=C(CC(NC(=O)c1ccccc1)c1ccccc1)Nc1cccc2ccccc12` (configuration not stated) is -0.0391; for `Cc1cccc(C(=O)NC(=S)NNC(=O)Cc2ccccc2)c1` it is 1.8; for `CN(C)CC(O)COc1ccc(-c2ccc(C#N)cc2)cc1` (configuration not stated) it is 2.48.

`CCOC(=O)c1cc2c(nc1N)CC(C)(CC)OC2` (configuration not stated) gave a z-score of -0.0521. `Cc1cccc(-n2c(-c3csc(C(C)C)c3)n[nH]c2=S)c1`: the z-score was 2.87. In the case of `COc1ccc(-n2nc3ccccc3n2)cc1` it was 0.249. The compound `Cn1cccc1/C=N/n1c(-c2ccc(Cl)cc2)n[nH]c1=S` returned a z-score of 1.03. In the case of `O=C(Nc1cccc2ncccc12)c1ccc(-c2ccc(Br)cc2)o1` it was -0.163; in that of `CCOC(=O)C1=C(C)N(C)C(=O)NC1c1ccc(C)s1` (configuration not stated), -0.0391. With `O=C(c1cc(-c2ccccc2Cl)on1)N1CCN(C(=O)c2ccco2)CC1`, the z-score amounted to 0.424. In the case of `Cn1ncc2c(=O)n(CC(=O)NC34CC5CC(CC(C5)C3)C4)cnc21` it was -0.265. The figure for `Cc1cccc(C)c1NC(=S)NC(=O)c1ccccc1F` is 7.93 (active); for `COc1ccc(N=Cc2cc3c(cc2O)OC(N)=C(C#N)C3c2ccccc2)cc1` (configuration not stated) it is -1.18; for `COc1ccc(-c2nnn(CC(=O)N3CCN(c4ccccc4OC)CC3)n2)cc1` it is -0.289. The figure for `O=C(NC(=S)Nc1ncc(Br)cc1Br)c1cncc(Br)c1` is 0.278.

The compound `O=C(O)Cc1c(O)ccc2ccccc12` came in with a z-score of -0.0548. The figure for `Cn1nnc(NC(=O)c2ccc3ccccc3c2)n1` is -1.31.
